Screening data: PubChem BioAssay, National Center for Advancing Translational Sciences (NCATS)
GPT2 inh: Primary qHTS assay for inhibitors of Glutamate pyruvate transaminase 2 (GPT2) | Alanine aminotransferase 2 (Homo sapiens), Q8TD30 | Recombinant GPT2, coupled pyruvate oxidase/HRP Amplex Red fluorescence | 100,000 tested, 0.25% active | Potency, µM (top dose mostly 57.7 µM), for the others: at the top dose activity change, negative = inhibition, hits mostly inhibitors; also: potency is read from the fitted curve at half-maximal effect; % is scaled to controls: 0 for no effect and ±100 for the full control effect; nearly all actives have a fitted effect of over 60% in size
Target sequence (Q8TD30 whole entry, looked up): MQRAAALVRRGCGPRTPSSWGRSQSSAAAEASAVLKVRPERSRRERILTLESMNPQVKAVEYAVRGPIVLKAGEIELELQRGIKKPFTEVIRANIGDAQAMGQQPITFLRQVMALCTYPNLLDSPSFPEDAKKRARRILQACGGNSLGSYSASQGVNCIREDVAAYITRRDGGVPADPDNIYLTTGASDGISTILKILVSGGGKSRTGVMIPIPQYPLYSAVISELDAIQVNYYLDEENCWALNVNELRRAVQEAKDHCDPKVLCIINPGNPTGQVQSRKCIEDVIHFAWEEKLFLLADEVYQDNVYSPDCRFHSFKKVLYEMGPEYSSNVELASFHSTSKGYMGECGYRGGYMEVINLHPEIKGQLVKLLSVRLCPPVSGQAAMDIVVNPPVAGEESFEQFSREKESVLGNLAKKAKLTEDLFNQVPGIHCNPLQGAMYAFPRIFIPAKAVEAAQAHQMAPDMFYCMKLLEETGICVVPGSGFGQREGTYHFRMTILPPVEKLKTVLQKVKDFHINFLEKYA
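Fluorescence read-out: pyruvate from GPT2 turnover coupled to pyruvate oxidase, HRP and Amplex Red (0.2mM ThPP, 0.2U/mL PO and HRP, 50uM Amplex final). Substrates 250uM a-KG, 2mM L-alanine; enzyme 10ng/uL; 30 min RT.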
hNpr1 antagonist: Natriuretic polypeptide receptor (hNpr1) antagonism - Primary qHTS. AID 1347048, 2019. Potency, µM (doses to about 46.3 µM), without a hit: at the top dose activity change, negative = inhibition, most hits filed as inhibitors. 76,000 tested, 1.6% active. HEK293 hNpr1 GloSensor cGMP, ANP-stimulated luminescence; calls by dose curve; also: potency is read from the fitted curve at half-maximal effect; % is scaled to controls: 0 for no effect and ±100 for the full control effect; nearly all actives have a fitted effect of over 60% in size
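Compound pre-incubated 30 min at room temperature on GloSensor-loaded HEK293 cells stably carrying hNpr1 and the pGS-40F cGMP biosensor. Stimulation uses hNppA at 0.1 nM final; luminescence is taken at baseline and 20 min post-agonist.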
GPT2 inh cnf: Confirmatory qHTS assay for inhibitors of Glutamate pyruvate transaminase 2 (GPT2). 95 tested, 90% active. shares compounds with GPT2 inh. Potency, µM, most hits filed as inhibitors. GPT2 enzyme, coupled Amplex Red pyruvate fluorescence
An asterisk follows results filed as active; i = inactive; ? = inconclusive; nt = not tested or not shown; [ ] = another dose, or the depositor's remark. Many of the other results were omitted from the sample, so hits are more common in it than they were. Unless noted, calls follow the shape of the dose curve; as a rule, active = well fitted inhibition curve with a large enough effect; inconclusive = small, poorly fitted or top-dose-only effect; inactive = flat fitted curve, though single readings scatter.

SMILES	GPT2 inh	hNpr1 antagonist	GPT2 inh cnf
CN(Cc1cccnc1)C1CCc2ccccc21 (stereo not drawn)	1%[88.5 µM]	-13%[70.6 µM]	nt
Cn1cc(CNc2ccc(-c3nc(-c4cccc(C(F)(F)F)c4)no3)cn2)cn1	-40%[11.5 µM]	?	nt
COc1ccc(N2CCN(C3CCCN(CC=C(C)C)C3)CC2)cc1 (stereo not drawn)	?	-9%	nt
O=C(c1cc2n(n1)CC(c1ccc(Cl)cc1)OC2)N1CCN(c2ccccn2)CC1 (stereo not drawn)	i	-28%	nt
O=C(c1cccs1)N1CCOc2ccc(N3CCCC3)cc2C1	1.3µM*	nt	1.4*
CCN(Cc1ccncc1)C(=O)CCC1CCN(S(=O)(=O)c2ccccc2)CC1	i	-18%	nt
COc1cc(N2CCC(N(C)C)CC2)ccc1Nc1ncc(Cl)c(Nc2ccccc2P(C)(C)=O)n1	1.9µM*	nt	2.2*
COC(=O)[C@@H]1Cc2c([nH]c3ccccc23)[C@H]2C[C@@H](NCc3cccnc3)C[C@@H](c3ccc(C(F)(F)F)cc3)N21	-2%	2%	nt
C=CC(=O)Nc1cccc(Nc2nc(Nc3ccc(N4CCN(C(C)=O)CC4)cc3OC)ncc2C(F)(F)F)c1	3.2µM*	nt	2.2*
Cn1cnc(C(=O)N2CCC(F)(c3nc(-c4ccncc4)no3)CC2)c1	i	-4%	nt
COc1ccc(C2(C(=O)N3CC(c4noc(COc5ccc(F)cc5)n4)C3)CC2)cc1	i	nt	nt
C=CCNC(=O)C1CC(=O)N(c2n[nH]c3cccc(F)c23)C1 (stereo not drawn)	2%	-1%	nt
COCCNC(=O)[C@H]1C[C@H](Oc2cccnc2)CN1C(=O)c1cccs1	5%	0%	nt
COCCN1CCNc2cc(Nc3ccc(N4CCOCC4)cc3)ncc2C1	?	2%[70.6 µM]	5.6*
c1ccc(Nc2cc3c(cn2)NCCN(Cc2ccsc2)C3)cc1	?	-3%[70.6 µM]	2.5*
O=C(c1ccc(-c2ccc(N3CCCCC3)nc2)cc1)N1CCCC1	-1%	?	nt
COc1cccc([S+](=O)([O-])N2CCNc3cnc(Nc4ccc(N5CCOCC5)cc4)nc3C2)c1	1.1µM*	2%	1.2*
CC(CCc1ccccc1)NC(=O)C1CCN(c2cc(C(F)(F)F)ncn2)CC1 (stereo not drawn)	i	?	nt
CNC(=O)c1cccc(-c2cnc(Nc3ccc(N4CCOCC4)cc3)c3c2CCO3)c1	?	-7%[70.6 µM]	6.3*
Cc1cc2c(N3CCCC3)nc(N3CCCC3)nc2n1C	?	nt	?
O=C(c1cc(-c2ccc(F)cc2)nc2ccccc12)N1CCCC1c1nc(C2CCOCC2)no1 (stereo not drawn)	i	8%	nt
CC(C)c1cccc(NC(=O)C2CCN(C(=O)c3ncn4c3COC(c3ccccc3)C4)CC2)c1 (stereo not drawn)	i	-15%	nt
CCOc1ccc(C(=O)N2CCN(c3cc(-c4ccc(OC)cc4)[nH]n3)CC2)cc1	i	-23%	nt
O=C(Cn1c(=O)oc2ccccc21)NCC12CCCC=C1NC(=O)CC2 (stereo not drawn)	i	5%	nt
Cc1noc(C)c1-c1cc2cc(C(C)C)oc2c(NC2CCOCC2)n1	-1%[88.5 µM]	1%[70.6 µM]	nt
SMILES	GPT2 inh	hNpr1 antagonist	GPT2 inh cnf
CCn1ncc(C(=O)N2C[C@@H](CO)[C@H](c3ccncc3)C2)c1C	-1%	-8%	nt
CCOC(=O)C(C)N1CCOc2c(O)cc(-c3cccc(Cl)c3)cc2C1 (stereo not drawn)	2%[11.5 µM]	?	nt
CCCc1ncncc1C(=O)N1CCc2onc(-c3ccccc3F)c2C1	i	5%	nt
Cc1nc2ccccc2n1Cc1cc(C(=O)N2CCCC2)no1	i	-28%	nt
CN(C)c1ccc2c(c1)CN(C(=O)c1cnccn1)CCO2	?	nt	0.86*
CNC(=O)c1cc(Nc2cccc(N(C)C)c2)cc2c1OCCN2Cc1cccnc1	?	-1%[70.6 µM]	3.5*
COc1ccc(Nc2cc3c(cn2)NCCN(Cc2ccccc2)C3)cc1	?	?	5.6*
COc1ccc(NC2CCCN(C(=O)C(=O)CC(C)C)C2)cc1OC (stereo not drawn)	22µM*	2%	3.4*
COc1ccc(CNC[C@H]2O[C@H](Cc3cc(-c4ccccc4)on3)CC[C@@H]2O)cc1	0%[88.5 µM]	-19%[70.6 µM]	nt
Cc1cccc(N2CCN(C(=O)C3CCN(C(=O)C4CC4)CC3)CC2)n1	0%	7%	nt
O=C(c1ccc(F)cc1F)N1CCC(Cc2nc(-c3cnccn3)no2)CC1	i	-2%	nt
Cc1c(-c2ccccc2)[nH]c2c(CNC(=O)CCn3cnnn3)cc(Cl)cc12	-6%	2%	nt
CC(NC(=O)CNC(=O)c1cccc(-c2ccc(C(F)(F)F)cc2)c1)c1ccc(F)cc1 (stereo not drawn)	i	nt	nt
COc1ccc(N2CC(C)(NC(C)=O)C2)cc1	nt	nt	3.5*
CC(=O)Nc1ccc(-c2c(C3CC3)nn(-c3cccc(C)c3)c2OC(C)=O)cc1	?	1%	9.7*
COc1ccc(N2CCN(C3CCCN(Cc4cc(=O)[nH]c(=O)[nH]4)C3)CC2)cc1 (stereo not drawn)	?	-3%	6.9*
O=C(NCc1ccc(F)cc1)C1CCCN(Cc2cccc(-c3ccc(F)cc3F)c2)C1 (stereo not drawn)	2%	nt	nt
COc1ccc(C(=O)N2CCC3(CC2)C(OC)C(=O)N3CC2CC2)cc1F (stereo not drawn)	2%	-1%	nt
COC(=O)CNC(=O)c1cc(C(C)(C)C)nc2c1cnn2C	i	nt	nt
O=C(NCCc1ccccn1)c1nc(-c2ccccc2)cc2[nH]ccc12	-3%[88.5 µM]	-22%[70.6 µM]	nt
COc1ccc(F)cc1-c1cccc(COc2ccc3c(cnn3CC[S+](C)(=O)[O-])c2)c1	-20%	?	nt
COc1cc(N2CCN(C)CC2)ccc1Nc1nccc(-c2cn(C)c3cnccc23)n1	3.5µM*	nt	2.4*
CN1CCOc2c(C(=O)N3CC[S+](=O)([O-])CC3)cc(N3CCOCC3)cc21	nt	nt	2*
COc1ccc(OC)c(NC(=O)c2ccc3c(c2)N(S(=O)(=O)c2ccccc2)CC3)c1	?	-7%	nt
CC(C)CNC(=O)c1cc(N2CCOCC2)cc2c1OCCN2C	nt	nt	2*
SMILES	GPT2 inh	hNpr1 antagonist	GPT2 inh cnf
Fc1cc(Nc2cnc3ccc(-c4ccccc4)nn23)cc(N2CCOCC2)c1	-20%[88.5 µM]	-27%[70.6 µM]	nt
CC1(COc2cccnc2)COc2ccc(C(=O)Nc3ccc4[nH]ccc4c3)cc2N1 (stereo not drawn)	5%[88.5 µM]	-13%[70.6 µM]	nt
CNS(=O)(=O)c1ccccc1Nc1nc(Nc2ccc(N3CCN(C)CC3)cc2OC)ncc1Br	?	nt	2.7*
CN(Cc1ccccc1)Cc1cn([C@H]2CO[C@H]3[C@@H]2OC[C@@H]3NS(=O)(=O)Cc2ccccc2)nn1	3%	-2%	nt
CNC(=O)c1cc(-c2cccc(NC(C)=O)c2)cc2c1OCCN2Cc1cccnc1	-3%[88.5 µM]	-3%[70.6 µM]	nt
Cc1ncsc1CN1CCCN(Cc2ccncc2)C(c2ccccc2)CC(=O)NCC1 (stereo not drawn)	0%	-1%	nt
COc1ccc(CN2CCNc3cnc(Nc4ccccc4)cc3C2)cn1	?	-4%[70.6 µM]	3.1*
CC(C)c1noc(CC2CCN(C(=O)c3ccc(F)cc3Cl)CC2)n1	i	?	nt
CNC(=O)[C@H]1C[C@H](Oc2ccccc2)CN1C(=O)Nc1ccc2c(c1)OCCO2	i	-2%	nt
COc1cc(N2CCC(N3CCN(C)CC3)CC2)ccc1Nc1ncc(Cl)c(Nc2ccccc2S(=O)(=O)C(C)C)n1	2.2µM*	nt	3.1*
CN1C(=O)COC[C@@H]1[C@H](O)c1ccc(NC(=O)c2ccccc2)cc1	-6%[88.5 µM]	5%[70.6 µM]	nt
O=C(Nc1ccccc1F)N1CC2CCC(C1)N2Cc1ccc(-c2cccs2)cc1	-1%	nt	nt
CC1=C(C(=O)Nc2ccccc2)C(c2cccc(C)c2)N2C(CC(=O)NC(C)C)=CSC2=N1 (stereo not drawn)	i	?	nt
